# USP2a inh – USP2a (human) protease inhibition; USP2a enzymatic assay, qHTS inhibition; Potency, µM (titrated, usually from 38.3 µM), hits mostly inhibitors; 0.1% of 60,000 active; note: nearly all actives have a fitted effect of over 60% in size
#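 USP2 core (20 nM final) was preincubated with compound for 30 min at RT in 20 mM Tris-HCl pH 8.0, 2 mM CaCl2, 2 mM beta-mercaptoethanol; Ub-PLA2 (20 nM) plus NBD C6-HPC (20 uM) then added, fluorescence read after 2.5 h.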
# Casp1 inh – caspase-1 (human) inhibition, allosteric or competitive; P29466; Caspase-1 enzyme, Ac-WEHD-AFC fluorogenic rate; Potency, µM (top dose mostly 57.5 µM), actives largely listed as inhibitors; 0.03% of 75,000 active
# Caspase-7 inhib – caspase-7 (human) inhibition, allosteric or competitive | recombinant caspase-7, Ac-DEVD-AFC fluorescence rate | AID 889 | 0.02% of 75,000 active | Potency, µM (series often up to 57.5 µM), most hits filed as inhibitors; active = well fitted inhibition curve with a large enough effect in the main read-out, with a control signal flat, not every such curve was filed as active; inconclusive = small, poorly fitted or top-dose-only effect, or a change in a side signal
# 15-hLO-2 inh – 15-hLO-2 (ALOX15B) enzyme inhibition. 0.56% of 110,000 active. purified 15hLO-2, xylenol orange hydroperoxide absorbance. AID 881. O15296. Potency, µM (doses to about 57.1 µM), most hits filed as inhibitors; note: nearly all actives have a fitted effect of over 60% in size
#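 Purified human 15hLO-2 (50 nM final) preincubated with compounds 15 min at room temperature in 25 mM Hepes pH 7.5, 0.01% Triton X-100, then 45 uM arachidonic acid added for 90 min; hydroperoxide detected via ferrous/xylenol orange, 573/405 nm absorbance ratio.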
# 15-hLO inh – 15-hLO (ALOX15) enzyme inhibition | 1.4% of 74,000 active | purified 15hLO-1, xylenol orange hydroperoxide absorbance | Potency, µM (series often up to 57.1 µM), usual class: inhibitors | AID 887; note: nearly all actives have a fitted effect of over 55% in size
#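 40 nM 15hLO-1 + cpd, 15 min RT; start w/ 50 uM AA (final), 6 min RT; stop/detect w/ 200 uM XO + 300 uM Fe(II) in 50 mM H2SO4, 30 min; A573/A405. Buffer 25 mM Hepes pH 7.5, 0.01% Triton X-100. No-enzyme wells as negative control.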
# Ub-GFP proteasome – proteasome inhibitors stabilizing ubiquitin-GFP reporter | Ubiquitin-GFP reporter cells, proteasome inhibition, GFP fluorescence; response scale: untreated = 0%, 10 µM MG-132 = 100% | AID 526 | Potency, µM (highest dose often 45.9 µM), usual class: activators | 67,000 tested, under 10 active; active = well fitted activation curve with a large enough effect, not every such curve was filed as active; inconclusive = small, poorly fitted or top-dose-only effect, or another doubt; inactive = no such curve, though single readings can be large or run the other way
#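 Proteasome block read as GFP accumulation: ubiquitin(G76V)-GFP U2OS cells exposed to compound (2.9 nM–46 uM) for 4 hr at 37 C. Normalization used untreated cells as 0% and 10 uM MG-132 as 100%; concentration-response curves fitted.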
# Numbers stand for hits; 0 = inactive; ? = inconclusive; - = no result shown; [ ] = dose if it differs, or a comment. The full list was thinned out, with hits kept by preference. Unless noted, calls come from the whole dose curve; as a rule, active = well fitted curve in the direction sought with a large enough effect; inconclusive = small, poorly fitted or top-dose-only effect, or another doubt; inactive = no such curve, though single readings can be large; an effect the other way counts as inactive or inconclusive.
SMILES,USP2a inh,Casp1 inh,Caspase-7 inhib,15-hLO-2 inh,15-hLO inh,Ub-GFP proteasome
COc1ccc(C(=O)c2ccccc2)c(O)c1O,0,0,0,0,?,-
CCOc1ccc2nc(NC(=O)c3ccoc3C)sc2c1,0[7.66 µM],0,0,0,4µM,0[9.17 µM]
CCC(c1nnnn1CC1CCCO1)N(CCN1CCOCC1)Cc1cc2cc(C)ccc2[nH]c1=O (configuration not stated),0,?,0,0,3.2µM,0
CCN(CCCNC(=O)CC1Oc2ccc(C)cc2NC1=O)Cc1ccccc1 (configuration not stated),-,0,0,-,10µM,0
Cc1[nH]n(-c2ccccc2)c(=S)c1C=Nc1cccc([N+](=O)[O-])c1,-,-,-,10µM,-,-
COc1cc(/C=C\C(=O)N2CCCCC2=O)cc(OC)c1OC,-,-,-,-,-,0
C[C@@H]1NCC[C@H](CC(=O)O)[C@H]1CC(=O)O,-,0[11.5 µM],0[11.5 µM],0[11.4 µM],0[11.4 µM],0[9.17 µM]
Cn1c(=O)c2c(nc(C(=N)SCC(=O)O)n2C)n(C)c1=O,-,-,?,0[11.4 µM],0[11.4 µM],0[9.17 µM]
O=C1c2ccccc2C(=O)N1C[C@]1(C(=O)O)NCCS1(=O)=O,-,0[11.5 µM],0[11.5 µM],0[11.4 µM],0[11.4 µM],0[9.17 µM]
COc1ccc(N2C(=O)CC(Nc3ccc(N4CCOCC4)cc3)C2=O)c(OC)c1 (configuration not stated),0,0,0,32µM,?,0
O=c1c2c([nH]c3ccccc13)C(=C1CCCC1)CC2,-,0,?,0,20µM,-
COC(=O)C1OC(=O)C2OC23[C@]2(C)C(O)CC4C(C)(C)C(OC(C)=O)CC(OC(C)=O)[C@@]4(C)C2CC[C@@]13C (some centres not stated),0,0,0,0,0,-
CCN(CC)C(=O)CSc1nc2cc3c(cc2c(=O)n1Cc1ccc2c(c1)OCO2)OCO3,0,0,0,0,0,0
NCCNC(=S)S,-,0[11.5 µM],0[11.5 µM],0[11.4 µM],?,0[9.17 µM]
O=C(O)c1cc(O)c2c(c1)[C@H]([C@H]1c3cc(C(=O)O)cc(O)c3C(=O)c3c(O[C@@H]4OC(CO)C(O)C(O)C4O)cccc31)c1cccc(O[C@@H]3OC(CO)C(O)C(O)C3O)c1C2=O (some centres not stated),13µM,25µM,10µM,10µM,13µM,-
O=C(Nc1ccc(N2CCCC2)cc1)C(Cl)c1ccccc1 (configuration not stated),-,-,-,13µM,-,-
O=C(NCCN1CCCCC1)c1ccc(Cc2nc3ccccc3[nH]2)cc1,-,0,0,-,0,-
COc1cc(OC)c(C2CC(=O)N3CN(c4ccccc4C)CSC3=C2C#N)cc1OC (configuration not stated),0,0,0,?,?,0
Clc1ccc(-c2ccc(-c3nn4c(-c5ccco5)nnc4s3)o2)cc1,0,0,0,-,16µM,0
O=C1C=CC2=C3c4cc(O)c(O)cc4CC3(O)COC2=C1O (configuration not stated),10µM,?,?,?,?,-
CC(C)N(CCNC(=O)c1ccc(Cc2nc3ccccc3[nH]2)cc1)C(C)C,-,0,0,-,0,-
C=CC1CO1 (configuration not stated),-,0,0,0,0,-
CC(C)(c1cc(Br)c(O)c(Br)c1)c1cc(Br)c(O)c(Br)c1,-,?,0,?,2.5µM,-
CCOc1ccc2nc(NC(=O)COC)sc2c1,0,0,0,0,0,0
O=C1CC(Nc2ccc(N3CCOCC3)cc2)C(=O)N1c1cccc(C(F)(F)F)c1 (configuration not stated),-,0,0,20µM,?,0
SMILES,USP2a inh,Casp1 inh,Caspase-7 inhib,15-hLO-2 inh,15-hLO inh,Ub-GFP proteasome
CCc1ccccc1N1CSC2=C(C#N)C(c3ccccc3F)CC(=O)N2C1 (configuration not stated),-,0,0,10µM,3.2µM,0
O=c1c2c([nH]c3ccccc13)CCCC2,-,-,-,0,-,-
NC(Cc1cc(I)c(Oc2cc(I)c(O)c(I)c2)c(I)c1)C(=O)O (configuration not stated),?,0,0,0,13µM,-
Cc1ccc2[nH]c(=O)c(C(c3nnnn3CC3CCCO3)N3CCOCC3)cc2c1 (configuration not stated),-,0,0,0,0,0
Cc1cc(=O)oc2c(C(=O)/C=C/c3ccccc3)c(O)ccc12,-,-,-,0,-,-
[N-]=[N+]=Nc1ccc(C(=O)CSC[C@@H](NC(=O)CC[C@@H](N)C(=O)O)C(=O)NCC(=O)O)cc1,0,0,0,0,0,0
O=C(CSc1ccccn1)Nc1ccc(Br)cn1,0,0,0,0,0,0
CN(C)c1ccc(N=c2sc3ccccc3n2C)cc1,-,-,-,7.9µM,-,-
Cc1ccccc1OCCCN1C(=O)C(=O)c2cccc(C)c21,-,0,0,25µM,?,0
O=C(CSc1ncn(-c2ccccc2)n1)Nc1ccc(Br)cn1,0,0,0,?,20µM,0
CCCNC(=O)c1ccc2nc(-c3ccccc3)c(-c3ccccc3)nc2c1,-,-,-,0[11.4 µM],-,-
O=C(Nc1ccc2c(c1)OCO2)[C@@H]1[C@@H]2C(=O)N(C3CCCCC3)C(=O)[C@@H]2C2c3ccccc3C=CN21 (some centres not stated),0,?,?,0[11.4 µM],?,0
Brc1ccc(-c2nn3c(-c4ccco4)nnc3s2)o1,0,0,0,0,20µM,0
O=C(Nc1ccc(Cl)cc1C(=O)Nc1ccccn1)c1ccco1,0,0,0,0,0.16µM,0
COc1cc(N=C(N)N=C(N)N)c2ncccc2c1,-,0[11.5 µM],0[11.5 µM],0[11.4 µM],0[11.4 µM],0[9.17 µM]
CCOC(=O)CCN1CCN(C(=O)c2ccc(-n3c(=O)c(=O)[nH]c4ccccc43)cc2)CC1,-,0,0,-,13µM,-
Cc1ccc(-c2n[nH]c(=S)n2/N=C/C=C/c2ccccc2[N+](=O)[O-])cc1,-,-,-,13µM,-,-
O=C(O)CCC(=O)Nc1ccc(N2CCCCCC2)cc1,0,0,0,0,0,0
NC1=N[C@H](c2ccc(Cl)cc2)N(c2ccc(S(=O)(=O)Nc3ncccn3)cc2)C(N)=N1,-,0[11.5 µM],0[11.5 µM],0[11.4 µM],0[11.4 µM],0[9.17 µM]
Cc1cc(O)ccc1Nc1nc2ccccc2nc1Nc1ccc(O)cc1C,0,?,?,0,16µM,0

# Source: PubChem
